Reference: PubChem BioAssay (NCI)
This is part of a sample that, as a whole, favours compounds with a hit. Of some 83,000 tested, about 20% had one in any assay.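 Cells were grown in 96-well plates and exposed to the test compound at a single concentration for 48 hours; results are reported as percent growth, with values below 10 considered active.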 The source made the active and inactive calls.

Legend:
Experiment in all cases: NCI-60 one-dose screen, 48 h (100 = growth as untreated, 0 = no growth, -100 = all killed)
Settings in all cases: 10 µM unless noted
[1] = test system: NCI-H23 lung
[2] = test system: NCI-H226 lung
[3] = test system: NCI-H322M lung
[4] = test system: HOP-62 NSCLC
[5] = test system: NCI-H460 lung
[6] = test system: HOP-92 NSCLC
[7] = test system: NCI-H522 lung
[8] = test system: A549/ATCC NSCLC
[9] = test system: 786-0 renal
[10] = test system: COLO 205 colon

Measured: growth

CCCCNc1cc(-c2cn[nH]c2-c2cc(C)cc(OC)c2)nc(-c2cccnc2)n1
inactive: [1] 101% | [2] 87.4% | [3] 86.9% | [4] 95.6% | [5] 99.7% | [6] 68.2% | [7] 81.2% | [8] 94.3% | [9] 68.2% | [10] 99.5%

O=C1c2ccccc2C(=O)c2c1c(C(=O)NCc1ccccc1)c1ccccn21
inactive: [1] 101% | [2] 100% | [3] 99.4% | [4] 94.4% | [5] 107% | [6] 91.7% | [7] 73.4% | [8] 76.8% | [9] 94.5% | [10] 108%

CCOC(=O)c1[nH]c2c(c1C)-c1[nH]c(=O)c(S(=O)(=O)c3ccccc3)cc1SC2
active: [6] -27.4% [100 µM] | [7] -0.182% [100 µM] | [10] -25.8% [100 µM]
inactive: [1] 35.4% [100 µM] | [2] 37.9% [100 µM] | [3] 42.4% [100 µM] | [4] 34.3% [100 µM] | [5] 38.2% [100 µM] | [8] 43.7% [100 µM] | [9] 21.1% [100 µM]

Cc1ccc(C)c2c(C)c(C(=O)Nc3cccc(-n4cccn4)c3)oc12
inactive: [1] 73.1% [50 µM] | [2] 62.1% [50 µM] | [3] 86.5% [50 µM] | [4] 99.4% [50 µM] | [5] 56.4% [50 µM] | [6] 90.8% [50 µM] | [7] 32% [50 µM] | [8] 58.4% [50 µM] | [9] 82.2% [50 µM] | [10] 62.8% [50 µM]

C=CCC(CCCC)(C(=O)OCC)C(=O)OCC
inactive: [1] 98.8% | [2] 106% | [3] 109% | [4] 111% | [5] 117% | [6] 96.2% | [7] 94% | [8] 103% | [9] 94.9% | [10] 111%

CSc1nc(C)c([N+](=O)[O-])c(N)n1
inactive: [1] 101% | [2] 102% | [3] 93.7% | [4] 104% | [5] 104% | [6] 89.3% | [7] 77.2% | [8] 76.2% | [9] 103% | [10] 110%

Cc1ccc(S(=O)(=O)OCCCOS(=O)(=O)c2ccc(C)cc2)cc1
inactive: [1] 105% | [2] 107% | [3] 92.3% | [4] 113% | [5] 96.5% | [6] 77.4% | [7] 89% | [8] 93.4% | [9] 90.8% | [10] 110%

Cc1nn(-c2cc(NC3CCC(O)CC3)c3c(=O)[nH]c(CCC(F)(F)F)cc3c2)c2c1C(=O)CC(C)(C)C2 (stereo not given)
inactive: [1] 20.3% | [2] 67.8% | [3] 56.5% | [4] 44% | [5] 21% | [6] 54.5% | [7] 49.5% | [8] 38.8% | [9] 43.9% | [10] 36.9%

CC1=C(C(=O)Nc2nc(-c3ccc(Cl)cc3)cs2)[C@H](c2ccc(O)cc2)NC(=O)N1
inactive: [1] 101% | [2] 87.8% | [3] 88.3% | [4] 99.1% | [5] 104% | [6] 100% | [7] 90.5% | [8] 95.1% | [9] 97.8% | [10] 110%

CO[C@H](C(=O)[C@@H](O)[C@@H](C)O)[C@@H]1Cc2cc3cc(O[C@H]4C[C@@H](O[C@H]5C[C@@H](O)[C@H](O)C(C)O5)[C@H](O)C(C)(O)O4)cc(O)c3c(O)c2C(=O)[C@H]1O[C@H]1C[C@@H](O[C@H]2C[C@@H](O[C@H]3C[C@@H](OC)[C@H](O)C(C)O3)[C@@H](O)C(C)O2)[C@H](O)C(C)O1 (stereo not given in full)
active: [2] -29.7% | [4] 1.64% | [7] -17.6% | [8] 6.26% | [10] -42.4%
inactive: [1] 16.4% | [3] 21.1% | [5] 12.9% | [6] 25.2% | [9] 26.6%

COc1ccc(C(=O)/C=C/c2ccc(N3CCCCC3)cc2)cc1OC
inactive: [1] 92.5% | [2] 72.7% | [3] 91.5% | [4] 98.3% | [5] 97.9% | [6] 69.9% | [7] 84.4% | [8] 90% | [9] 103% | [10] 100%

CN(CCC(=O)c1ccccc1)CCC(=O)c1ccccc1
inactive: [1] 91.5% | [2] 97.4% | [3] 96.4% | [4] 100% | [5] 97.9% | [6] 72.6% | [8] 97.7% | [9] 65.4% | [10] 89.3%
active: [7] -87.7%

N#CC1CCc2c(c(-c3ccc4nc(N)sc4c3)nc3ccc4[nH]ncc4c23)C1 (stereo not given)
inactive: [1] 36.9% | [2] 51.1% | [3] 70.5% | [4] 54.5% | [5] 12.4% | [6] 70.3% | [7] 40.2% | [8] 46% | [9] 49.3% | [10] 40.5%
